NS1 inh = influenza NS1 inhibition | 0.4% of 270,000 active | Potency, µM (top dose mostly 46.1 µM), for the others: top-dose activity, positive = more growth | AID 2326; calls by dose curve; further: actives are rising curves; nearly all actives have a fitted effect of over 50% in size
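In this qHTS, NS1 from influenza A is expressed in budding yeast, where it slows growth. Cells are switched from glucose to 2% galactose medium (pH 6.0, -URA), treated with compound, and growth recovery is read at OD600.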
AMA1-RON2 inh = inhibitors of Plasmodium falciparum AMA1-RON2 interaction; AlphaScreen AMA1-biotinylated RON2 peptide binding; Potency, µM (highest dose often 58.2 µM), without a hit: at the top dose activity change, negative = inhibition, most hits filed as inhibitors; 0.2% of 360,000 active; AID 720542;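 further: 0% = vehicle wells and -100% = peptide control; nearly all actives have a fitted effect of over 45% in size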
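AMA1 (3D7) with his tag at 25 nM final met compounds first, then biotinylated RON2 peptide at 25 nM; detection used donor plus acceptor beads, 10 µg/mL apiece, read by AlphaScreen after 30 min at room temperature.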
Pf growth 48h = inhibits P. falciparum growth in the first generation, 48 h; P. falciparum luciferase growth in erythrocytes, 48 h; Potency, µM (top dose mostly 28.7 µM), inactives show at the top dose activity change, negative = inhibition, usual class: inhibitors; 5.9% of 310,000 active; further: on the % scale 0 is the no-effect control and ±100 the full control effect
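Here the parasites carry a stable luciferase gene and grow inside erythrocytes in Albumax-based RPMI medium with compound for one erythrocytic cycle. Activity is scored as loss of luminescent signal.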
Sm TGR block = S. mansoni TGR enzyme inhibition; purified TGR, DTNB reduction, TNB absorbance 405 nm; Potency, µM (series often up to 114 µM), for the others: top-dose activity change, negative = inhibition, actives largely listed as inhibitors; 3% of 360,000 active; further: on the % scale 0 is the no-effect control and ±100 the full control effect; nearly all actives have a fitted effect of over 60% in size
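First, TGR (20 nM dispensed) and NADPH were mixed with compound. Second, a 15 min room-temperature incubation followed. Third, further NADPH and then DTNB were added to start the reaction. Finally, TNB absorbance was monitored kinetically.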
Pf growth 96h = P. falciparum growth inhibition at 96 hour, primary screen for plastid delayed-death inhibitors | AID 504834 | P. falciparum luciferase reporter growth, 96 h | Potency, µM (series often up to 28.7 µM), inactives show top-dose activity change, negative = inhibition, most hits filed as inhibitors | 6.9% of 320,000 active; further: on the % scale 0 is the no-effect control and ±100 the full control effect
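P. falciparum expressing integrated firefly luciferase grown in erythrocytes (2% hematocrit, 0.05% parasitemia final) with compounds for 96 hours at 37 C, 5% CO2. Growth inhibition read as loss of luminescence after adding luciferase detection reagent.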
Active calls of the source: *; [ ] = dose if it differs, or a comment. Only some compounds are listed: those with a hit (about 11% of all), similar ones and a draw of the others. Unless noted, the call rests on the fitted dose curve; in most records, active means well fitted curve in the direction sought with a large enough effect; inconclusive means small, poorly fitted or top-dose-only effect, or another doubt; inactive means no such curve, though single readings can be large; an effect the other way counts as inactive or inconclusive. Potency means the concentration at half of the fitted maximal effect.

What do the screens show for `O=S(=O)(NC1CC1)c1cccc(S(=O)(=O)N2CCCC2)c1`?
NS1 inh: -3%; AMA1-RON2 inh: -9%; Pf growth 48h: 33%; Sm TGR block: -9%; Pf growth 96h: 22%

Results for COC(=O)C1C2C=CC3(CN(Cc4ccco4)C(=O)C13)O2 (centres undefined) ?
NS1 inh: 6%; AMA1-RON2 inh: 11%; Pf growth 48h: 22%; Sm TGR block: 28µM*; Pf growth 96h: inconclusive

What do the screens show for `O=c1c(F)cn(C2CCCO2)c(=O)n1Cc1ccc(Cl)cc1` (centres undefined)?
NS1 inh: 4%; AMA1-RON2 inh: -4%; Pf growth 48h: 30%; Sm TGR block: -1%; Pf growth 96h: 57%

How did O=C(CCC(=O)Nc1ccc(Cl)cc1Cl)N/N=C/c1ccc([N+](=O)[O-])o1 do in these assays?
AMA1-RON2 inh: 9%; Pf growth 48h: inconclusive; Sm TGR block: inconclusive; Pf growth 96h: inconclusive

What do the screens show for `O=Cc1sc(=O)n(Cc2cccc(C(=O)O)c2)c1Cl`?
NS1 inh: 7%; AMA1-RON2 inh: -9%; Pf growth 48h: -6%; Sm TGR block: 3%; Pf growth 96h: -2%

Results for O=C(C(=O)N1CCN(c2ccc([N+](=O)[O-])cc2)CC1)c1cn(CC(=O)N2CCOCC2)c2ccccc12 ?
NS1 inh: -12%; AMA1-RON2 inh: 1%; Pf growth 48h: 82%; Sm TGR block: 3%; Pf growth 96h: inconclusive

Results for Cn1nnc2c[n+](CC(=O)c3ccc4ccccc4c3)cc(Br)c21 ?
NS1 inh: -4%; AMA1-RON2 inh: 17%; Pf growth 48h: 12µM*; Sm TGR block: inconclusive; Pf growth 96h: inconclusive

What do the screens show for `COC(=O)Nc1ccc2c(c1)N(C(=O)CCN1CCN3CCCC3C1)c1ccccc1S2` (centres undefined)?
NS1 inh: -11%; AMA1-RON2 inh: -21%; Pf growth 48h: inconclusive; Sm TGR block: -3%; Pf growth 96h: inconclusive

Results for CCCOC(=O)NC(CC)COC(=O)Nc1cccc(C)c1C (centres undefined) ?
NS1 inh: -4%; AMA1-RON2 inh: 15%; Pf growth 48h: 6%; Sm TGR block: -27%; Pf growth 96h: 9.3µM*

How did Cc1ccc(S(=O)(=O)c2c(O)cc(C)c(NS(=O)(=O)c3ccc(Br)cc3)c2C)cc1 do in these assays?
Sm TGR block: -2%

How did CCc1ccc(CNC(=O)CCCn2ccc3cc(S(=O)(=O)N4CCCC4)ccc32)cc1 do in these assays?
Sm TGR block: 1%

Results for O=c1cc(CSc2nnc(COc3cccc4ccccc34)o2)c2ccccc2[nH]1 ?
NS1 inh: 1%; AMA1-RON2 inh: 23%; Pf growth 48h: 79%; Sm TGR block: -9%; Pf growth 96h: 12µM*

Results for O=C1CN(C(=O)COc2ccc(Cl)c(Cl)c2)c2ccccc2N1 ?
AMA1-RON2 inh: 1%; Pf growth 48h: 13µM*; Sm TGR block: 0%; Pf growth 96h: 3.3µM*

Results for CN(Cc1ccco1)S(=O)(=O)c1ccc2c(c1)CCN2C(=O)CCC(=O)O ?
NS1 inh: 5%; AMA1-RON2 inh: -2%; Pf growth 48h: -16%; Sm TGR block: -7%; Pf growth 96h: 13µM*

How did N#Cc1ccc(-c2ccc(C3Nc4ccccc4C(=O)N3O)o2)cc1 (centres undefined) do in these assays?
Pf growth 48h: inconclusive; Sm TGR block: 5µM*; Pf growth 96h: inconclusive

What do the screens show for `Cc1ccc(NC(=O)CSCC(=O)N=c2sccn2C)cc1`?
AMA1-RON2 inh: 26%; Pf growth 48h: 0%; Sm TGR block: 6%; Pf growth 96h: 9%

What do the screens show for `CCOC(=O)c1ccccc1NC(=O)Cn1c(=O)n(Cc2nc(-c3ccccc3)no2)c(=O)c2ccccc21`?
Sm TGR block: -3%

Results for CCOC(=O)N1CCN(C(=O)COC(=O)CSc2ccc([N+](=O)[O-])cc2)CC1 ?
AMA1-RON2 inh: -6%; Pf growth 48h: 7%; Sm TGR block: 1%; Pf growth 96h: 21%

Results for COc1ccc(NC(=O)CSc2nnc(-c3cccnc3)o2)c(OC)c1 ?
AMA1-RON2 inh: 0%; Pf growth 48h: 5%; Sm TGR block: -28%; Pf growth 96h: -4%

What do the screens show for `COc1cc(C(=O)N(Cc2ccccc2)c2cccc(C)c2)ccc1OC(F)F`?
NS1 inh: -34%; AMA1-RON2 inh: 12%; Pf growth 48h: inconclusive; Sm TGR block: -9%; Pf growth 96h: 13µM*

How did CCOc1ccc(N(CC(=O)NC(C)C)C(=O)CCC(=O)Nc2ccccn2)cc1 do in these assays?
NS1 inh: 15%; AMA1-RON2 inh: 2%; Pf growth 48h: -10%; Sm TGR block: -8%; Pf growth 96h: inconclusive

What do the screens show for `COc1cc(OC)c2ccc(=O)oc2c1C(CCN1CCCC(C)C1)c1ccc2c(c1)OCO2` (centres undefined)?
NS1 inh: 1%; AMA1-RON2 inh: 21%; Pf growth 48h: 9.3µM*; Sm TGR block: 1%; Pf growth 96h: 10µM*

Results for Cc1ccc(N2CC(C(=O)Nc3nc4ccc(S(C)(=O)=O)cc4s3)CC2=O)cc1 (centres undefined) ?
NS1 inh: -22%; AMA1-RON2 inh: 8%; Pf growth 48h: inconclusive; Sm TGR block: -2%; Pf growth 96h: inconclusive

Results for Cc1ccc(-c2cc3nc(-c4ccccc4)cc(N4CCC5(CC4)OCCO5)n3n2)cc1 ?
NS1 inh: 12%; AMA1-RON2 inh: 45%; Pf growth 48h: 8.3µM*; Sm TGR block: 0%; Pf growth 96h: 0.29µM*

Results for CCC(=O)N1CCc2cc(S(=O)(=O)CCC(=O)N3CCN(c4ccccc4)CC3)ccc21 ?
NS1 inh: -1%; AMA1-RON2 inh: -2%; Pf growth 48h: inconclusive; Sm TGR block: -6%; Pf growth 96h: 9%

What do the screens show for `BrC(=C\c1ccccc1)/C=N/Nc1nc2ccccc2[nH]1`?
NS1 inh: -3%; AMA1-RON2 inh: 7%; Pf growth 48h: -97%; Sm TGR block: 20µM*; Pf growth 96h: inconclusive

What do the screens show for `CC(C)c1ccc(S(=O)(=O)Nc2ccc3oc4c(c3c2)C(=O)CC(C)(C)C4)cc1`?
Sm TGR block: -12%

How did O=C1CN(CC(=O)Nc2cccc(Cl)c2Cl)c2ccccc2N1 do in these assays?
AMA1-RON2 inh: 11%; Pf growth 48h: -9%; Sm TGR block: 50µM*; Pf growth 96h: -1%

What do the screens show for `CCC(C)C(NC(=O)c1ccccc1NC(=O)c1ccco1)C(=O)NNC(=O)c1ccc(OC)cc1` (centres undefined)?
NS1 inh: 27%; AMA1-RON2 inh: 107%; Pf growth 48h: 9.3µM*; Sm TGR block: -5%; Pf growth 96h: 8.3µM*

What do the screens show for `COc1ccc(Cl)cc1NC(=O)NC(C)C`?
NS1 inh: 6%; AMA1-RON2 inh: -4%; Pf growth 48h: 2%; Pf growth 96h: -40%[5.75 µM]

What do the screens show for `Cc1ccc(S(=O)(=O)NCC(c2ccc3c(c2)OCO3)N2CCOCC2)cc1` (centres undefined)?
AMA1-RON2 inh: 3%; Pf growth 48h: 2%; Sm TGR block: -15%; Pf growth 96h: 9%

What do the screens show for `Cc1c(OCC(=O)NCc2cccnc2)ccc2c3c(c(=O)oc12)CCCC3`?
NS1 inh: 1%; AMA1-RON2 inh: -2%; Pf growth 48h: -10%; Sm TGR block: -7%; Pf growth 96h: 13µM*

Results for CC(=O)c1cccc(Nc2ccc3cc(S(=O)(=O)N4CCCC4)ccc3n2)c1 ?
Sm TGR block: -7%

Assay outcomes as filed in PubChem BioAssay.
